Measurements from PubChem BioAssay (NCATS).
Inconclusive results are not listed. Where a call stands in place of a potency, no number is given. Calls of active or inactive are those of the source. The call rests on the fitted dose curve; in most records, active means well fitted curve in the direction sought with a large enough effect; inconclusive means small, poorly fitted or top-dose-only effect, or another doubt; inactive means no such curve, though single readings can be large; an effect the other way counts as inactive or inconclusive.

Columns and labels:
HEK293T [1] = assay: qHTS assay to identify novel small-molecules to repurpose for Merkel cell carcinoma treatment (AID 1296009); conditions: MCC and control cell lines, CellTiter-Glo viability, 72 h; at 44.8 µM (top of the series) unless noted; further: nearly all actives have a fitted effect of over 60% in size
Outline: (§1)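 Cell viability, measured as CellTiter-Glo luminescence, was normalized between DMSO and no-cell wells. The cells had been exposed to 8- or 11-point compound dilutions for 72 hr at 37 degree celsius.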

MCC-13 = assay: as above; conditions: MCC and control cell lines, CellTiter-Glo viability, 72 h; series mostly up to 46 µM
Outline: as §1

MCC-26 = assay: as above; conditions: MCC and control cell lines, CellTiter-Glo viability, 72 h; series mostly up to 46 µM
Outline: as §1

MKL-1 = assay: as above; conditions: MCC and control cell lines, CellTiter-Glo viability, 72 h; series mostly up to 46 µM
Outline: as §1

MKL-2 = assay: as above; conditions: MCC and control cell lines, CellTiter-Glo viability, 72 h; series mostly up to 46 µM
Outline: as §1

NIH3T3 = assay: as above; conditions: MCC and control cell lines, CellTiter-Glo viability, 72 h; at 44.8 µM (top of the series) unless noted
Outline: as §1

UISO = assay: as above; conditions: MCC and control cell lines, CellTiter-Glo viability, 72 h; series mostly up to 46 µM
Outline: as §1

WaGa = assay: as above; conditions: MCC and control cell lines, CellTiter-Glo viability, 72 h; series mostly up to 46 µM
Outline: as §1

C33A = assay: Primary qHTS to identify gynecologic anti-cancer compounds using libraries of approved drugs and bioactive compounds (AID 1345084); conditions: Gynecologic cancer cell panel viability, ATPlite luminescence, 48 h; series mostly up to 57.5 µM; further: nearly all actives have a fitted effect of over 55% in size
Outline: (§2)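 Cells, 1,000 per well, were allowed to settle for 16 h at 37 C before compound addition. Five concentrations were tested for 48 h, and viability was read by ATPlite luminescence after 15 min at room temperature.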

CASKI = assay: as above; conditions: Gynecologic cancer cell panel viability, ATPlite luminescence, 48 h; series mostly up to 57.5 µM
Outline: as §2

Es-2 = assay: as above; conditions: Gynecologic cancer cell panel viability, ATPlite luminescence, 48 h; series mostly up to 57.5 µM
Outline: as §2

HeLa = assay: as above; conditions: Gynecologic cancer cell panel viability, ATPlite luminescence, 48 h; series mostly up to 57.5 µM
Outline: as §2

Hek293T [2] = assay: as above; conditions: Gynecologic cancer cell panel viability, ATPlite luminescence, 48 h, control line for the selectivity index; series mostly up to 57.5 µM
Outline: as §2

JEG-3 = assay: as above; conditions: Gynecologic cancer cell panel viability, ATPlite luminescence, 48 h; series mostly up to 57.5 µM
Outline: as §2

OV90 = assay: as above; conditions: Gynecologic cancer cell panel viability, ATPlite luminescence, 48 h; series mostly up to 57.5 µM
Outline: as §2

PA-1 = assay: as above; conditions: Gynecologic cancer cell panel viability, ATPlite luminescence, 48 h; series mostly up to 57.5 µM
Outline: as §2

SKOV3 = assay: as above; conditions: Gynecologic cancer cell panel viability, ATPlite luminescence, 48 h; series mostly up to 57.5 µM
Outline: as §2

Tov-21-G = assay: as above; conditions: Gynecologic cancer cell panel viability, ATPlite luminescence, 48 h; series mostly up to 57.5 µM
Outline: as §2

Tov112D = assay: as above; conditions: Gynecologic cancer cell panel viability, ATPlite luminescence, 48 h; series mostly up to 57.5 µM
Outline: as §2

CAOV3 = assay: as above; conditions: Gynecologic cancer cell panel viability, ATPlite luminescence, 48 h; series mostly up to 57.5 µM
Outline: as §2
Potency means the concentration at half of the fitted maximal effect.

SMILES	outcome (HEK293T [1])	Potency (MCC-13)	Potency (MCC-26)	Potency (MKL-1)	Potency (MKL-2)	outcome (NIH3T3)	Potency (UISO)	Potency (WaGa)	Potency (C33A)	Potency (CASKI)	Potency (Es-2)	Potency (HeLa)	Potency (Hek293T [2])	Potency (JEG-3)	Potency (OV90)	Potency (PA-1)	Potency (SKOV3)	Potency (Tov-21-G)	Potency (Tov112D)	Potency (CAOV3)
NC(CSCC(=O)O)C(=O)O (stereo unspecified)	inactive	inactive	inactive	inactive	inactive	inactive	inactive	inactive	inactive	inactive	inactive	inactive	inactive	inactive	inactive	inactive	inactive	inactive	inactive	–
CC(C)(C(=O)O)c1ccc(C(O)CCCN2CCC(C(O)(c3ccccc3)c3ccccc3)CC2)cc1 (stereo unspecified)	inactive	inactive	inactive	inactive	inactive	inactive	inactive	inactive	inactive	inactive	inactive	inactive	inactive	inactive	inactive	inactive	inactive	inactive	inactive	inactive
CC(=O)CCC(=O)O	inactive	inactive	inactive	inactive	inactive	inactive	inactive	inactive	inactive	inactive	inactive	inactive	inactive	inactive	inactive	inactive	inactive	inactive	inactive	inactive
Cn1cc[nH]c1=S	inactive	inactive	inactive	inactive	inactive	inactive	inactive	inactive	inactive	inactive	inactive	inactive	inactive	inactive	inactive	inactive	inactive	inactive	inactive	inactive
CCN(CC)CCNC(=O)c1cc(Cl)c(N)cc1OC	inactive	inactive	inactive	inactive	inactive	inactive	inactive	inactive	inactive	inactive	inactive	inactive	inactive	inactive	inactive	inactive	inactive	inactive	inactive	inactive
CC(C)(C)C(=O)C(Oc1ccc(Cl)cc1)n1ccnc1 (stereo unspecified)	inactive	inactive	inactive	inactive	inactive	inactive	11.9 µM (active)	inactive	inactive	inactive	inactive	inactive	inactive	inactive	inactive	inactive	inactive	inactive	inactive	inactive
NS(=O)(=O)c1cc2c(cc1Cl)NC(CSCc1ccccc1)=NS2(=O)=O	inactive	inactive	inactive	inactive	inactive	inactive	inactive	inactive	inactive	inactive	inactive	inactive	inactive	inactive	inactive	inactive	inactive	inactive	inactive	–
CC(O)CN(CCN(CC(C)O)CC(C)O)CC(C)O (stereo unspecified)	inactive	inactive	inactive	inactive	inactive	inactive	inactive	inactive	inactive	inactive	inactive	inactive	inactive	inactive	inactive	inactive	inactive	inactive	inactive	inactive
N[C@@H](CSCCCO)C(=O)O	inactive [at 17.4 µM]	inactive	inactive	inactive	inactive	inactive [at 17.4 µM]	inactive	inactive	inactive	inactive	inactive	inactive	inactive	inactive	inactive	inactive	inactive	inactive	inactive	–
O=C(O)[C@@H]1CSCN1	inactive	inactive	inactive	inactive	inactive	inactive	inactive	inactive	inactive	inactive	inactive	inactive	inactive	inactive	inactive	inactive	inactive	inactive	inactive	inactive
O=c1[nH]cnc2c1ncn2[C@@H]1O[C@H](CO)[C@@H](O)[C@H]1O	inactive	inactive	inactive	inactive	inactive	inactive	inactive	inactive	inactive	inactive	inactive	inactive	inactive	inactive	inactive	inactive	inactive	inactive	inactive	inactive
COc1cc(C)c(Cc2cnc(N)nc2N)cc1OC	inactive	inactive	inactive	inactive	inactive	–	inactive	inactive	inactive	inactive	inactive	inactive	inactive	inactive	inactive	inactive	inactive	inactive	inactive	inactive
O=c1cc(CO)occ1O	inactive	inactive	inactive	inactive	inactive	–	inactive	inactive	inactive	inactive	inactive	inactive	inactive	inactive	inactive	inactive	inactive	inactive	inactive	inactive
C[C@]12CC[C@@H]3c4ccc(O)cc4CC[C@H]3[C@@H]1CCC2=O	inactive	inactive	inactive	inactive	inactive	–	inactive	inactive	inactive	inactive	inactive	28.2 µM (active)	inactive	inactive	inactive	inactive	inactive	inactive	inactive	inactive
C[C@H](N)[C@H](O)c1cccc(O)c1	inactive	inactive	inactive	inactive	inactive	–	inactive	inactive	inactive	inactive	inactive	inactive	inactive	inactive	inactive	inactive	inactive	inactive	inactive	inactive
Cc1ncc(COP(=O)(O)O)c(C=O)c1O	inactive	inactive	inactive	inactive	inactive	–	inactive	inactive	inactive	inactive	inactive	inactive	inactive	inactive	inactive	inactive	inactive	inactive	inactive	inactive
N[C@H](C(=O)O)c1ccc(O)cc1	inactive [at 17.4 µM]	inactive	inactive	inactive	inactive	–	inactive	inactive	inactive	inactive	inactive	inactive	inactive	inactive	inactive	inactive	inactive	inactive	inactive	inactive
CCCc1c(OCCCCc2nn[nH]n2)ccc(C(C)=O)c1O	inactive	inactive	inactive	inactive	inactive	–	inactive	inactive	inactive	inactive	inactive	inactive	inactive	inactive	inactive	inactive	inactive	inactive	inactive	inactive
OC[C@H]1O[C@@H](O[C@@H]2[C@@H](CO)O[C@](O)(CO)[C@H]2O)[C@H](O)[C@@H](O)[C@H]1O	inactive	inactive	inactive	inactive	inactive	–	inactive	inactive	inactive	inactive	inactive	inactive	inactive	inactive	inactive	inactive	inactive	inactive	inactive	inactive
Cc1cc2c(cc1S(N)(=O)=O)S(=O)(=O)CCC2	inactive	inactive	inactive	inactive	inactive	–	inactive	inactive	inactive	inactive	inactive	inactive	inactive	inactive	inactive	inactive	inactive	inactive	inactive	inactive
Nc1ccc(S(=O)(=O)Nc2ccccc2)cc1	inactive	inactive	inactive	inactive	inactive	–	inactive	inactive	inactive	inactive	inactive	inactive	inactive	inactive	inactive	inactive	inactive	inactive	inactive	inactive
O=C(O)Cc1sc(-c2ccccc2)nc1-c1ccc(Cl)cc1	inactive	inactive	inactive	inactive	inactive	–	inactive	inactive	inactive	inactive	inactive	inactive	inactive	inactive	inactive	inactive	inactive	inactive	inactive	inactive
COc1ccc2[nH]c(S(=O)Cc3ncc(C)c(OC)c3C)nc2n1 (stereo unspecified)	inactive	inactive	inactive	inactive	inactive	inactive	inactive	–	inactive	inactive	inactive	inactive	inactive	inactive	inactive	inactive	inactive	inactive	inactive	–
CC1(C)OC(=O)NC1=O	inactive	inactive	inactive	inactive	inactive	–	inactive	inactive	inactive	inactive	inactive	inactive	inactive	inactive	inactive	inactive	inactive	inactive	inactive	inactive
O=C(O)COc1nn(Cc2ccccc2)c2ccccc12	inactive	inactive	inactive	inactive	inactive	–	inactive	inactive	inactive	inactive	inactive	inactive	inactive	inactive	inactive	inactive	inactive	inactive	inactive	inactive
NC(=O)NC(=O)Cc1ccccc1	inactive	inactive	inactive	inactive	inactive	–	inactive	inactive	inactive	inactive	inactive	inactive	inactive	inactive	inactive	inactive	inactive	inactive	inactive	–
CC1(C)[C@@H]2CC[C@@]1(C)C(=O)C2	inactive	inactive	inactive	inactive	inactive	–	inactive	inactive	inactive	inactive	inactive	inactive	inactive	inactive	inactive	inactive	inactive	inactive	inactive	inactive
O=C1O[C@H](CO)[C@@H](O)[C@H](O)[C@H]1O	inactive	inactive	inactive	inactive	inactive	–	inactive	inactive	inactive	inactive	inactive	inactive	inactive	inactive	inactive	inactive	inactive	inactive	inactive	–
N[C@H]1C(O)O[C@H](CO)[C@@H](O)[C@@H]1O (stereo partly specified)	inactive	inactive	inactive	inactive	inactive	–	inactive	inactive	inactive	inactive	inactive	inactive	inactive	inactive	inactive	inactive	inactive	inactive	inactive	inactive
